Assay results: the supplement of paper PMC6555819

Assays:
Assay in all cases: PBM binding z-score (relative to random genomic background probes); higher = stronger binding; sequences stand for … in GC…GCGATTGACAGCGTAGAATGAAGG
[1] = system: PPARg:RXRa DBDmut IVT, anti-RXR (DBD mutation: RXRa K156A/R161A, NR concentration 270 nM, RXRa partner concentration 90 nM)
In short: (§1)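 Ligand-free nuclear receptor dimers were bound for 1 h to custom Agilent 4×180K protein-binding microarrays. Detection used antibodies against each partner (one per run). Binding z-scores rest on regression-normalized fluorescence, with random background probes as the reference.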

[2] = system: PPARg:RXRa IVT, anti-PPARg (NR concentration 270 nM, RXRa partner concentration 90 nM)
In short: as §1

[3] = system: PPARg DBDmut:RXRa IVT, anti-PPARg (DBD mutation: PPARg1 K132A/R137A, NR concentration 270 nM, RXRa partner concentration 90 nM)
In short: as §1

[4] = system: PPARg DBDmut IVT, anti-PPARg (DBD mutation: PPARg1 K132A/R137A, NR concentration 270 nM)
In short: as §1

[5] = system: PPARg homodimer (NR concentration 180 nM)
In short: as §1

[6] = system: PXR:RXRa (NR concentration 270 nM, RXRa partner concentration 90 nM)
In short: as §1

[7] = system: PXR homodimer (NR concentration 270 nM)
In short: as §1

[8] = system: RARa:RXR (NR concentration 270 nM, RXRa partner concentration 90 nM)
In short: as §1

[9] = system: RARa homodimer (NR concentration 270 nM)
In short: as §1

[10] = system: RARb:RXRa (NR concentration 270 nM, RXRa partner concentration 90 nM)
In short: as §1

[11] = system: RARb homodimer (NR concentration 270 nM)
In short: as §1

[12] = system: RARg:RXRa (NR concentration 270 nM, RXRa partner concentration 90 nM)
In short: as §1

[13] = system: RARg homodimer (NR concentration 270 nM)
In short: as §1

[14] = system: RXRa DBDmut IVT, anti-RXR (DBD mutation: RXRa K156A/R161A, NR concentration 90 nM)
In short: as §1

[15] = system: RXRa homodimer (NR concentration 180 nM)
In short: as §1

[16] = system: THRa:RXRa (NR concentration 90 nM, RXRa partner concentration 90 nM)
In short: as §1

[17] = system: THRa homodimer (NR concentration 90 nM)
In short: as §1

[18] = system: VDR homodimer (NR concentration 270 nM)
In short: as §1

| Sequence | PBM binding z-score [1] | PBM binding z-score [2] | PBM binding z-score [3] | PBM binding z-score [4] | PBM binding z-score [5] | PBM binding z-score [6] | PBM binding z-score [7] | PBM binding z-score [8] | PBM binding z-score [9] | PBM binding z-score [10] | PBM binding z-score [11] | PBM binding z-score [12] | PBM binding z-score [13] | PBM binding z-score [14] | PBM binding z-score [15] | PBM binding z-score [16] | PBM binding z-score [17] | PBM binding z-score [18] |
| --- | --- | --- | --- | --- | --- | --- | --- | --- | --- | --- | --- | --- | --- | --- | --- | --- | --- | --- |
| GCTCGGAGGACAAGGTCAAAGCTTTGTCCGTAGA | 0.217 | 2.07 | -1.59 | -1.02 | 1.34 | 3.51 | 0.43 | 3.77 | -0.688 | 4.08 | 3.35 | 4.56 | 4.54 | 1.32 | 4.4 | 3.57 | 2.09 | 2.02 |
| CAAACTAGGTCACCGGACGGTCAAAGTCCGCATG | 8.62 | 8.82 | 3.09 | 1.22 | 4.69 | 2.54 | 0.265 | 3.73 | 0.94 | 4.7 | 4.41 | 6.71 | 6.04 | 1.41 | 4.05 | 3.5 | 1.73 | 1.1 |
| GCATATAGGTAATACCAGGTGAAAGTCCGATTGT | 4.03 | 3.4 | 0.784 | 0.508 | 0.56 | 0.0811 | 0.268 | 1.47 | 0.331 | -0.00831 | 0.327 | 0.203 | 0.193 | 0.247 | 0.369 | 3.99 | 0.748 | -0.0397 |
| GTACCAAGGTGATTAGGTCGTTGATGAGTAGGCG | 1.26 | 1.63 | 0.301 | -0.28 | 1.06 | 0.265 | 0.198 | 0.753 | 0.341 | 1.1 | 1.06 | 0.806 | 0.66 | 0.0245 | 0.805 | 1.49 | 1.03 | 0.631 |
| CCGACTGGGGCAAGGCTACCATAACGCACAGCCA | 2.56 | 2.89 | -0.229 | -0.37 | -0.287 | -0.481 | -0.488 | -0.164 | -0.086 | 0.763 | 0.53 | 0.348 | 0.614 | -0.842 | 0.0101 | -0.203 | -0.4 | -0.136 |
| CAAACTAGGTCAAAGGTTAAAGTCGAGCCAACCA | 8.92 | 9.36 | 6.93 | 5.38 | 5.15 | 5.99 | 0.433 | 8.12 | 2.07 | 5.01 | 3.86 | 7.3 | 5.26 | 2.59 | 8.93 | 4.29 | 1.04 | 1.6 |
| CCGACTAGGTTATGGGGCATTCAGGCAACGGTGA | 3.02 | 3.3 | -0.895 | -0.581 | 1.05 | -0.0889 | -0.0769 | 0.303 | -0.167 | 0.869 | 1.03 | 0.358 | 0.34 | -0.142 | 0.666 | 0.586 | 0.24 | 0.126 |
| AGTCAAAGTTCAGGAAGAGGTAACGTAAAGCACG | 0.106 | 2.18 | 0.684 | 0.616 | 2.21 | 2.84 | 0.943 | 3.04 | 0.831 | 4.45 | 3.02 | 5.33 | 4.81 | 2.79 | 2.93 | 2.91 | 0.341 | 1.81 |
